Test results published in PubChem BioAssay (EPA / NIEHS).
Records with an inconclusive call do not appear. Activity calls are given as the source filed them. The calls were made as follows, unless noted: active = hit-call score of the fitted dose curve at least 0.9, where 1 is the maximum; inconclusive = response in the unintended direction; inactive = score below 0.9.

Columns and labels:
[1] = target: Bile acid receptor (Homo sapiens) (UniProt Q96RI1); assay: ATG_FXR_TRANS: Attagene TRANS-FACTORIAL HepG2 Assay for Farnesoid X Receptor (FXR) (AID 2282979); conditions: HepG2 Attagene TRANS FXR-GAL4 reporter transcription;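 also: hits raise reporter mRNA above DMSO so AC50 marks FXR activation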
Procedure, shortened: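 Transient transfection of HepG2 with multiplexed GAL4-UAS reporter units; exogenous FXR-GAL4 chimera. Dose 24 h → TriZol RNA → oligo(dT) RT → PCR, 6-FAM primer extension, HpaI cut → CE. Gain vs DMSO.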

[2] = target: Oxysterols receptor LXR-beta (Homo sapiens) (UniProt P55055); assay: ATG_LXRb_TRANS: Attagene TRANS-FACTORIAL HepG2 Assay for human Liver X Receptor beta (LXRb) (AID 2282981); conditions: HepG2 Attagene TRANS GAL4-LXRb reporter, mRNA
Procedure, shortened: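 After 24 h chemical treatment of transfected HepG2 cells carrying exogenous NR-Gal4 chimeras, reporter mRNA was quantified by fluorescent RT-PCR and capillary electrophoresis; activity taken as increase over DMSO controls.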

[3] = target: Hepatocyte nuclear factor 4-alpha (Homo sapiens) (UniProt P41235); assay: ATG_HNF4a_TRANS: Attagene TRANS-FACTORIAL HepG2 Assay for human Hepatocyte Nuclear Factor 4 alpha (HNF4a) (AID 2282982); conditions: HepG2 HNF4a transactivation reporter, mRNA readout
Procedure, shortened: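 Activity of an exogenous HNF4a–Gal4 fusion scored as induced GAL4-UAS reporter transcripts after 24 h chemical exposure of transfected human HepG2 cells. Read-out via RT-PCR with 6-FAM labelling and capillary electrophoresis; rise over DMSO baseline.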

[4] = ATG_M_06_TRANS: Attagene TRANS-FACTORIAL HepG2 Assay for M06 Transcription Factor (Internal Marker) (AID 2282983); conditions: HepG2 Attagene TRANS M06 internal marker reporter;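 also: reporter transcript level by RT-PCR then capillary electrophoresis fluorescence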
Procedure, shortened: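 Background control endpoint: reporter mRNA from transiently transfected HepG2 after 24 h dosing, detected by RT-PCR with capillary electrophoresis fluorescence. Analysed for gain versus DMSO.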

[5] = target: Nuclear receptor subfamily 4 group A member 2 (Homo sapiens) (UniProt P43354); assay: ATG_NURR1_TRANS: Attagene TRANS-FACTORIAL HepG2 Assay for human Nuclear Receptor Related Protein 1 (NURR1) (AID 2282985); conditions: HepG2 Attagene TRANS reporter, mRNA readout
Procedure, shortened: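 Reporter transcript induction, measured by RT-PCR with fluorescent labelling, HpaI digestion and capillary electrophoresis, after 24 hr dosing of human HepG2 cells transiently expressing an exogenous NR-Gal4 fusion with GAL4-UAS-driven reporters; DMSO as baseline.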

[6] = target: Nuclear respiratory factor 1 (Homo sapiens) (UniProt Q16656); assay: ATG_NRF1_CIS: Attagene CIS-FACTORIAL HepG2 Assay for human Nuclear Respiratory Factor 1 (NRF1) Orphan Gene (AID 2282987; active = hit-call score of the fitted dose curve at least 0.9, where 1 is the maximum; inactive = score below 0.9); conditions: HepG2 NRF1 cis-element reporter, Attagene multiplex; actives raise or lower the signal
Procedure, shortened: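 Endogenous NRF1-driven reporter transcription in transfected HepG2 cells after 24 h treatment. Readout: RT-PCR products, 6-FAM labelled and resolved by capillary electrophoresis; changes fitted both directions relative to DMSO.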

[7] = ATG_NFI_CIS: Attagene CIS-FACTORIAL HepG2 Assay for human Nuclear Factor I (NFI) (AID 2282989; active = hit-call score of the fitted dose curve at least 0.9, where 1 is the maximum; inactive = score below 0.9); conditions: HepG2 cis-regulatory reporter, NFI response element transcription; actives raise or lower the signal
Procedure, shortened: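 Transfected HepG2 liver cells, exposed 24 h, supplied total RNA for oligo(dT) reverse transcription and reporter-specific PCR. Labelled, HpaI-cut fragments were sized by capillary electrophoresis; DMSO set the baseline for bidirectional fitting.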

[8] = target: Oxysterols receptor LXR-alpha (Homo sapiens) (UniProt Q13133); assay: ATG_LXRa_TRANS: Attagene TRANS-FACTORIAL HepG2 Assay for human Liver X Receptor alpha (LXRa) (AID 2282980); conditions: HepG2 Attagene TRANS reporter, LXRa transactivation
Procedure, shortened: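 Transfect HepG2 with GAL4-UAS multiplex reporter constructs (TRANS format, chimeric receptor-GAL4); treat 24 h; extract RNA, reverse-transcribe, PCR-amplify, FAM-label, HpaI-digest; resolve fragments by capillary electrophoresis. Upward response vs DMSO.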

[9] = ATG_M_32_TRANS: Attagene TRANS-FACTORIAL HepG2 Assay for M32 Transcription Factor (Internal Marker) (AID 2282984); conditions: HepG2 Attagene TRANS M32 internal marker reporter;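 also: transcript level of a background control reporter unit measured by RT-PCR and capillary electrophoresis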
Procedure, shortened: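 Internal background reporter in transfected HepG2: after 24 h chemical exposure, RNA reverse-transcribed, reporter cDNA amplified, fluorescently labelled and HpaI-cut, then sized by capillary electrophoresis. Gain of signal fitted against DMSO control.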

[10] = target: Transcriptional activator Myb (Homo sapiens) (UniProt P10242); assay: ATG_Myb_CIS: Attagene CIS-FACTORIAL HepG2 Assay for human Myeloblastosis (Myb) Proto-Oncogene Transcription Factor (AID 2282986; active = hit-call score of the fitted dose curve at least 0.9, where 1 is the maximum; inactive = score below 0.9); conditions: HepG2 Attagene CIS-FACTORIAL Myb reporter transcription; actives raise or lower the signal
Procedure, shortened: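 Reporter mRNA is quantified by RT-PCR and capillary electrophoresis 24 h after dosing HepG2 cells transfected with cis-regulated reporter units, which track endogenous transcription factor activity. Gain and loss of signal are fitted versus DMSO baseline.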

Measured: AC50

Chain of Nuclear respiratory factor 1 (Homo sapiens) (Q16656 whole entry, looked up): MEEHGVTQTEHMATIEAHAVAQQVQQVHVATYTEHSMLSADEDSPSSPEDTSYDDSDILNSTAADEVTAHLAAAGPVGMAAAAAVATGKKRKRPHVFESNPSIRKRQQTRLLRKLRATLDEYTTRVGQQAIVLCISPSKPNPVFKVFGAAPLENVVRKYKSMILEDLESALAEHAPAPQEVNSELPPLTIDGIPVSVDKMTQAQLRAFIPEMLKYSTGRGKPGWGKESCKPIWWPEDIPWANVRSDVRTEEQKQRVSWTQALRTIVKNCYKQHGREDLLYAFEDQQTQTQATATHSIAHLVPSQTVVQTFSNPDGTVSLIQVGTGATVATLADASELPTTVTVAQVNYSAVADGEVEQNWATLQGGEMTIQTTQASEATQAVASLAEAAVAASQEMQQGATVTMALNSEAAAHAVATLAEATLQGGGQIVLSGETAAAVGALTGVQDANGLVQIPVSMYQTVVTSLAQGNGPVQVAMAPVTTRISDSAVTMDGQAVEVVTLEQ
Chain of Oxysterols receptor LXR-alpha (Homo sapiens) (Q13133 whole entry, looked up, the tested form may be a part): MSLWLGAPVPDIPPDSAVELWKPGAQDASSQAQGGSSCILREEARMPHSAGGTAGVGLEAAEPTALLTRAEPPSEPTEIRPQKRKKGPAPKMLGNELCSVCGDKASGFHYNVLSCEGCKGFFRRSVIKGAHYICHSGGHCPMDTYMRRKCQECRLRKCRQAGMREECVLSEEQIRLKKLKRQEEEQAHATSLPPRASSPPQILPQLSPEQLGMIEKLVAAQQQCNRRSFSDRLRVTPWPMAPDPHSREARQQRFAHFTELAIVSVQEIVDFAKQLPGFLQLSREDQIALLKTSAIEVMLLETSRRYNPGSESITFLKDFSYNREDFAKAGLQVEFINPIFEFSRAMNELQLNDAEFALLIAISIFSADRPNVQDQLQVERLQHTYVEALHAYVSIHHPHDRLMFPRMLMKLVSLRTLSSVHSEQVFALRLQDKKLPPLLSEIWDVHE
Chain of Bile acid receptor (Homo sapiens) (Q96RI1 whole entry, looked up, the tested form may be a part): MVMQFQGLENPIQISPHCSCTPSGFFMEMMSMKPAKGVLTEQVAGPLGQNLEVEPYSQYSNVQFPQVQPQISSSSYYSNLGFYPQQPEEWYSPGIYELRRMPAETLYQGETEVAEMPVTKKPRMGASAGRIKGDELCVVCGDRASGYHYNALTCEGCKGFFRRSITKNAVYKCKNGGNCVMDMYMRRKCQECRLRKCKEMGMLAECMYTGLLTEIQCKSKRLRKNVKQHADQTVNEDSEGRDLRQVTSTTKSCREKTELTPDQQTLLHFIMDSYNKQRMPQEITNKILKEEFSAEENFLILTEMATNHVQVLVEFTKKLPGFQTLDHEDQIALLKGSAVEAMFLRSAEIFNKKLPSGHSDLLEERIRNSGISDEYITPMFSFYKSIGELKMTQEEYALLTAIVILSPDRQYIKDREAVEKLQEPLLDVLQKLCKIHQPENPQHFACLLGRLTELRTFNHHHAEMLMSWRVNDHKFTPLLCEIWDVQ
Chain of Hepatocyte nuclear factor 4-alpha (Homo sapiens) (P41235 whole entry, looked up, the tested form may be a part): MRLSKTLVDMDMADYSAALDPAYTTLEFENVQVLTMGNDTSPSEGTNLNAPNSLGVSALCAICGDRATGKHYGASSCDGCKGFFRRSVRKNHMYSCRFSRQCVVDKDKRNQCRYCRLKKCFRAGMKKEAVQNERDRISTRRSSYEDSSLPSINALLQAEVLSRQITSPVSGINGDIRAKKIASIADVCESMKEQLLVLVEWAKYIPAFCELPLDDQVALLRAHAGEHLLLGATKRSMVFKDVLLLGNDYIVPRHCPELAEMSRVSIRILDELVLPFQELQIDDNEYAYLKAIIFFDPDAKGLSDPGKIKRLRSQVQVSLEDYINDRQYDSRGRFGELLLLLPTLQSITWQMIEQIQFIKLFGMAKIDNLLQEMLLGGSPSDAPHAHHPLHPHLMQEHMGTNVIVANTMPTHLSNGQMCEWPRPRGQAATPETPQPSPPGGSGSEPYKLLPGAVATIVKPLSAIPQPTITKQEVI
Chain of Nuclear receptor subfamily 4 group A member 2 (Homo sapiens) (P43354 whole entry, looked up, the tested form may be a part): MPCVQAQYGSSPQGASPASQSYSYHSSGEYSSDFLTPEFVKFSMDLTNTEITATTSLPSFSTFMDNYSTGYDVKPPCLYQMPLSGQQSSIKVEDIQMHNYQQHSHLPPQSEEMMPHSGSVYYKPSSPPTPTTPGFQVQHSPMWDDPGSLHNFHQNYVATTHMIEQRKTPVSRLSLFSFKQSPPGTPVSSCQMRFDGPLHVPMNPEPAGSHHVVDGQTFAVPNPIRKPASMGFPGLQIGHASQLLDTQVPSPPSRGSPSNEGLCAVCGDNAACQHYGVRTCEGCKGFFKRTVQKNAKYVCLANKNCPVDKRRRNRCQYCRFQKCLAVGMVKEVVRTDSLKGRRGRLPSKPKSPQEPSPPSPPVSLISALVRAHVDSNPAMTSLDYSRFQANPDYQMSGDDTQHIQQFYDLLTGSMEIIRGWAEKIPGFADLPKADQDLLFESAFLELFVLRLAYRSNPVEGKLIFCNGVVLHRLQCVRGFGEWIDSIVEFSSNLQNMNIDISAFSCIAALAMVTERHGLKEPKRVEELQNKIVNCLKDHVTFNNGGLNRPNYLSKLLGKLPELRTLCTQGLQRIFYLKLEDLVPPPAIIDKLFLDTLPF
Chain of Oxysterols receptor LXR-beta (Homo sapiens) (P55055 whole entry, looked up, the tested form may be a part): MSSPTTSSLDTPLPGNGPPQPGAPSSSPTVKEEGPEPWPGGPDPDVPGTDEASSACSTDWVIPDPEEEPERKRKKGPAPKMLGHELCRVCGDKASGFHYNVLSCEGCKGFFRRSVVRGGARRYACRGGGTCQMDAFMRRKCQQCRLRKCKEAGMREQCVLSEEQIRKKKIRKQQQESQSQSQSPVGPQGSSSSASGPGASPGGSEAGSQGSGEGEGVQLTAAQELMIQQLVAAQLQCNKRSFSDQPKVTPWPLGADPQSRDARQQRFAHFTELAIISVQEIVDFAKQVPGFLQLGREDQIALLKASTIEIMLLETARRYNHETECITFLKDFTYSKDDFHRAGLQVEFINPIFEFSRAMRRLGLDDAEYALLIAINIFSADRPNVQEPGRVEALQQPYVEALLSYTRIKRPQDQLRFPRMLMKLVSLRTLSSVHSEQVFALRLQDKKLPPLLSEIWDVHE
Chain of Transcriptional activator Myb (Homo sapiens) (P10242 whole entry, looked up): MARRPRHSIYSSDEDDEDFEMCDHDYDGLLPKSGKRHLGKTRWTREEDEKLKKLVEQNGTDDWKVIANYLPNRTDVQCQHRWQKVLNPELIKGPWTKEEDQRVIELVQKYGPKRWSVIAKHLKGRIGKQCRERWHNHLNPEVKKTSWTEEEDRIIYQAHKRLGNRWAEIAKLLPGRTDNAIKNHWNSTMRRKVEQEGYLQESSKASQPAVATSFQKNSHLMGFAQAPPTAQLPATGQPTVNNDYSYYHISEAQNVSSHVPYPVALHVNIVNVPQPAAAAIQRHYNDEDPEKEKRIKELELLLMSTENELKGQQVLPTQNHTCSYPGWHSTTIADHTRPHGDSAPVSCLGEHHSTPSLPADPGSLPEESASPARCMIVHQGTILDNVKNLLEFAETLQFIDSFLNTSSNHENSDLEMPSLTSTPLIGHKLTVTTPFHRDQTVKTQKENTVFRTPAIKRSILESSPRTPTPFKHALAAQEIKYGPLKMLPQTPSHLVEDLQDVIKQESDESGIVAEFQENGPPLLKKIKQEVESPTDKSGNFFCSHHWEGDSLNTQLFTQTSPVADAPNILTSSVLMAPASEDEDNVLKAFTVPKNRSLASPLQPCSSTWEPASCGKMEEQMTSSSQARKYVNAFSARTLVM

COc1ccc(COC(C)=O)cc1
inactive: [1] | [2] | [3] | [4] | [5] | [6] | [7]

Cc1ccc(S(N)(=O)=O)cc1
inactive: [1] | [8] | [4] | [9] | [10] | [6] | [7]

CCC(Cl)C(Cl)C(Cl)CC(Cl)C(Cl)C(C)Cl (centres undefined)
active: [1] 11 µM
inactive: [2] | [4] | [9] | [5] | [10] | [6] | [7]

CC(C)CC(C)CC(O)CC(C)C (centres undefined)
inactive: [1] | [8] | [9] | [5] | [6] | [7]

CCOC(=O)COC(=O)c1cc(Oc2ccc(C(F)(F)F)cc2Cl)ccc1[N+](=O)[O-]
inactive: [1] | [8] | [3] | [9] | [5] | [10] | [6] | [7]

c1ccc2[nH]cnc2c1
inactive: [1] | [8] | [9] | [5] | [10] | [6] | [7]

CCCCCCCCC=CCCCCCCCC1=NCCN1CCO
inactive: [1] | [2] | [3] | [4] | [10] | [6]
active: [7] 6.21 µM

CC1(C)C(=O)N(Cl)C(=O)N1Br
inactive: [1] | [8] | [9] | [5] | [10] | [6] | [7]

CC=Cc1ccc(OC)c(OC)c1
inactive: [1] | [8] | [3] | [9] | [5] | [10] | [6] | [7]

Oc1c(Cl)cc(Cl)c(Cl)c1Cc1c(O)c(Cl)cc(Cl)c1Cl
active: [1] 17.6 µM | [5] 11.1 µM
inactive: [2] | [3] | [10] | [6] | [7]

CC1(C)O[C@@H]2C[C@H]3[C@@H]4CCC5=CC(=O)C=C[C@]5(C)[C@@]4(F)[C@@H](O)C[C@]3(C)[C@]2(C(=O)CO)O1
inactive: [1] | [8] | [9] | [5] | [6] | [7]

CCOC(=O)C(C#N)=C(c1ccccc1)c1ccccc1
inactive: [1] | [4] | [9] | [7]
active: [5] 100 µM | [6] 55.2 µM

OCCOCCN1CCN(C2=Nc3ccccc3Sc3ccccc32)CC1
inactive: [1] | [4] | [9] | [5] | [10] | [6] | [7]

c1ccc(CCc2ccccc2)cc1
inactive: [1] | [3] | [4] | [9] | [5] | [10] | [6] | [7]

NC(=S)NNC(N)=S
inactive: [1] | [2] | [9] | [10] | [6] | [7]

CCC(C)=O
inactive: [1] | [2] | [4] | [10] | [6]

C=C(CC(=O)O)C(=O)O
inactive: [1] | [2] | [4] | [6] | [7]

O=C(O)CNc1ccccc1
inactive: [1] | [2] | [4] | [9] | [10] | [6] | [7]

CCCCCCCCCCCCS(=O)(=O)Cl
inactive: [1] | [3] | [9] | [6] | [7]

C=Cc1ccncc1
active: [3] 84.1 µM | [5] 100 µM | [10] 30.8 µM | [6] 37.5 µM | [7] 21.8 µM
inactive: [1] | [4]

IC(I)I
inactive: [1] | [2] | [9] | [5] | [10] | [6] | [7]

CCCCC1CCC(O)CC1 (centres undefined)
inactive: [1] | [4] | [9] | [5] | [10] | [6] | [7]

FC(F)(F)COCC(F)(F)F
inactive: [1] | [2] | [4] | [9] | [10] | [6]

COc1ccc(CCN2CCC(Nc3nc4ccccc4n3Cc3ccc(F)cc3)CC2)cc1
inactive: [1] | [4] | [9] | [5] | [10] | [6] | [7]

COc1cc([C@@H]2c3cc4c(cc3[C@@H](O[C@@H]3O[C@@H]5CO[C@@H](C)O[C@H]5[C@H](O)[C@H]3O)[C@H]3COC(=O)[C@H]23)OCO4)cc(OC)c1O
inactive: [1] | [3] | [4] | [10] | [6] | [7]

CC[N+](C)(CC)CC
inactive: [1] | [3] | [4] | [10] | [6]

C=COCCOCCOC=C
inactive: [1] | [3] | [9] | [5] | [10] | [6] | [7]

C1CCOC1
inactive: [1] | [3] | [4] | [9] | [5] | [10] | [6]

CC(C)=CCCC(C)CCOC=O (centres undefined)
inactive: [1] | [3] | [4] | [9] | [5] | [10] | [6] | [7]
